The values below come from PubChem BioAssay.

A short description of test [1]: inhibitors of TNFa-induced NFkB p65 translocation, primary screen, imaging, HUVEC, MLSMR starter and 10KST1 sets (AID 438;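 active means inhibition above 20% together with a positive visual image hit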;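 further: compound added about 3h40 before a 20 min TNFalpha stimulation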;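 on inhibition: signal is the nuclear over cytoplasmic p65 intensity ratio per well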). Conditions: HUVEC TNFa-induced p65 nuclear translocation; cell count: measured here: nuclei count (cytotoxicity indicator), at 2.08 µM; inhibition: at 2 µM, stronger effect = higher value, 0% TNFa-plus-vehicle, 100% no-TNFa wells.
The nature of test [2]: reduction of polyQ htt aggregates in cells – imaging, exon1htt(103Q)mCFP cells, high-content imaging, primary screen (AID 483;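 active means visual image review flags a hit and inhibition of aggregation exceeds 20%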;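 further: compound exposure lasted 3 days before fixation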;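 on nuclei count: percent of the per-plate median nuclei count of sample wells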). The conditions noted are these: exon1htt(103Q)mCFP cell line, aggregate imaging, at 2 µM; inhibition of aggregation: stronger effect = higher value; nuclei count: measured here: cell count, toxicity.
Test [3] in a line: endothelial E-selectin expression blockers – imaging, HUVEC, immunofluorescence, MLSMR starter and 10KST1 sets, primary screen (AID 487;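 active means visually confirmed hit in the image check and inhibition above 20%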;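 on inhibition: signal is fraction of cell area covered by stained E-selectin grains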;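 on nuclei count: 100% = median nuclei count of all wells on the same plate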). Conditions: HUVEC TNFalpha-induced E-selectin immunofluorescence imaging, at 2 µM; inhibition: stronger effect = higher value; nuclei count: measured here: cell number, toxicity.
Test [4] is described as follows: Primary imaging screen for DUSP6 inhibitors that restore phospho-Erk in transfected HeLa cells, chemical complementation (AID 609;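 active means compounds giving at least 50% inhibition in the cell-based MKP-3 phosphatase rescue imaging test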;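 on inhibition: phospho-Erk level distribution per well compared with pooled transfected vehicle control wells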). Conditions: HeLa MKP-3 transfected, phospho-Erk imaging KS statistic, at 10 µM, cells stimulated with TPA for 15 min.
The target in test [5] is Dual specificity protein phosphatase 6 (Homo sapiens) (UniProt Q16828). The test is described as above. The conditions noted are these: HeLa MKP-3 transfected, phospho-Erk imaging KS statistic; at 10 µM; stronger effect = higher value; cells stimulated with TPA for 15 min.
In test [6] the target is Voltage-gated potassium channel subunit beta-2 (Rattus norvegicus) (UniProt P62483). The test is described as follows: inhibitors of rat Kvbeta2 reductase activity – biochemical, NADPH fluorescence, primary screen (AID 622;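 active means fluorescence slope higher than the sample average by over 3 SD, cut at about -0.22 in these data, passing the limit was not always enough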;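 further: slope of raw intensity against log time taken from 70 to 1610 s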). Conditions: recombinant KvBeta, 4-cyanobenzaldehyde reduction, at 10 µM, stronger effect = higher value.
The target is the same in test [7]. The test is described as follows: enhancers of rat Kvbeta2 NADPH turnover – biochemical, NADPH fluorescence, primary screen (AID 623;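 active means NADPH fluorescence slope more negative than the mean of all samples by about 3 SD, 99.7% confidence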;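 further: fluorescence intensity change per second fitted from 20 to 320 s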). Conditions: Recombinant KvBeta, NADPH fluorescence decrease slope, 10 min; at 10 µM; stronger effect = lower value.
Test [8] has as its target Alpha-2C adrenergic receptor (Homo sapiens) (UniProt P18825). The test is described as follows: compounds altering alpha2C-coupled GIRK flux – cell-based, HEK293 alpha2C/GIRK1/2, thallium flux, primary screen (AID 624;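 active means fluorescence slope after compound addition differing from the mean of all screened samples at 99.7% confidence, in either direction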;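 further: slope of fluorescence ratio to pre-addition baseline per second over 15 to 24 s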). The conditions noted are these: thallium flux BTC fluorescence, at 10 µM, actives lie on both sides.
Test [9] is described as follows: inhibitors of larval lipid processing in zebrafish, primary screen, whole organism, PED6 fluorescence, gall bladder and intestine (AID 686;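 active means a full or partial loss of lipid-probe fluorescence in the fish gall bladder, intestine or both, judged by eye; inactive means no fluorescence loss, or compound toxic to the fish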;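 further: larvae 5 to 7 days old with five fish per well; signal comes from phospholipase A2 cleavage of quenched PED6 carried via bile; overnight exposure to compound and PED6 before scoring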). The conditions noted are these: Zebrafish larvae PED6 lipid processing, fluorescence scoring; screened at 20 µM (by protocol).
Test [10] can be described thus: loss of swimming-algae plug formation – whole organism, Chlamydomonas reinhardtii, WT vs cilia-less mutant, absorbance, 96-well, primary screen (AID 463189).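 Further: 0% = wild type cc124 cells in DMSO and 100% = ciliumless bld1 mutant cells.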 The conditions noted are these: Chlamydomonas reinhardtii gravitaxis, OD600 absorbance, 2 days; at 10 µM; stronger effect = higher value.
The nature of test [11]: blockers of RIG-like receptor reporter activation – cell-based, Sendai virus stimulus, luciferase, 10K MLSCN set, TLR/RLR signaling modifier project, primary screen (AID 602276;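 active means inhibition at or above 50% at 10 µM; inactive means inhibition below 50%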;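 further: firefly luciferase from ISG56 promoter only with Renilla not read in this screen; 0% = Sendai virus plus DMSO and 100% = medium plus DMSO without virus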). Conditions: HEK293 RL24 IRF3 luciferase reporter, at 10 µM, stronger effect = higher value. Background: Reporter assays use an easily measured gene product as a stand-in for the process of interest.
Test [12] in a line: TLR3 IRF3 reporter activation blockers – cell-based, poly I:C stimulus, luciferase, 10K MLSCN set, primary screen (AID 602277;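 active means inhibition of the reporter signal at or above 50%; inactive means inhibition below 50%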). Conditions: HEK293-TLR3 RL24 IRF3 luciferase reporter, at 10 µM, stronger effect = higher value.
Where [13] appears, read: measured here: cell density z-score.
The mark [14] stands for this setting: measured here: nuclear c-Myc green intensity z-score.
Where [15] appears, read: measured here: nuclear pErk red intensity z-score, stronger effect = higher value.

Where “and” joins values, the source holds several entries; their conditions need not be identical. Equal values may be shown once. Calls of active or inactive are those of the source.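 How the source made its calls, unless noted: active means inhibition at or above 50% relative to wild type and mutant plate controls; inactive means inhibition below 50%.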

Alpha-2C adrenergic receptor (Homo sapiens), sequence (P18825 whole entry, looked up): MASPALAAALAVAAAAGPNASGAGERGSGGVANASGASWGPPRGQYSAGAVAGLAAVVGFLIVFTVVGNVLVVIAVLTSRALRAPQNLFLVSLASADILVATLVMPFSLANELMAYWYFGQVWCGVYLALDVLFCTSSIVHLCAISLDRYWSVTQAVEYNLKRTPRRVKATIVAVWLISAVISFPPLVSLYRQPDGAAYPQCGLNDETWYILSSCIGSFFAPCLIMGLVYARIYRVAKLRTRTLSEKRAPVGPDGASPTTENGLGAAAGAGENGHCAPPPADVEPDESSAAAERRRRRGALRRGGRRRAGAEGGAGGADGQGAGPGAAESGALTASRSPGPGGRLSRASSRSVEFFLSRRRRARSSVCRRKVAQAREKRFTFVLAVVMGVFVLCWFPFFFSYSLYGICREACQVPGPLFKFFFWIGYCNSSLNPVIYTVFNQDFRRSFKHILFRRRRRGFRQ
Dual specificity protein phosphatase 6 (Homo sapiens), sequence (Q16828 whole entry, looked up): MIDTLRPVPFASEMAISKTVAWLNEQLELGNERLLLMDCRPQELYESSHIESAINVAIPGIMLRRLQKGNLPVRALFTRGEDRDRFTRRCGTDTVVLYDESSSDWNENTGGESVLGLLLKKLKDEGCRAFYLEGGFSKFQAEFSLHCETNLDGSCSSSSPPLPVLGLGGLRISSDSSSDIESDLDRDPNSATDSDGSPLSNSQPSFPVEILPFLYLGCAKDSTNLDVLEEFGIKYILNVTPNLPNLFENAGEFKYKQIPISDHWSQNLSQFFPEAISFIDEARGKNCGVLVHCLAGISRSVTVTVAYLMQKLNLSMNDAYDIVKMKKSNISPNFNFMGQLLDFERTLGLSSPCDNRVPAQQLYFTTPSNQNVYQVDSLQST
Voltage-gated potassium channel subunit beta-2 (Rattus norvegicus), sequence (P62483 whole entry, looked up): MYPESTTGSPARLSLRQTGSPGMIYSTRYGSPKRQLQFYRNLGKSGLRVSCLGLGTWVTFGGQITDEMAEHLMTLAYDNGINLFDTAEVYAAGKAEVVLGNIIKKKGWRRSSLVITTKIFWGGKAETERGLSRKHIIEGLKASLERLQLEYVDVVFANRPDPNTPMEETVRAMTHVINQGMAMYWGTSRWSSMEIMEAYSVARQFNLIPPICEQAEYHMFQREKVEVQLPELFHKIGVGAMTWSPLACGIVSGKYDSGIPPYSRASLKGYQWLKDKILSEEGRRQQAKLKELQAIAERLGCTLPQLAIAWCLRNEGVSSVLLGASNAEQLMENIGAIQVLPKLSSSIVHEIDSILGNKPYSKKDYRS

As usually defined, the inhibition is the relative decrease from the control value, in per cent. For `Cc1nc2ccccn2c(=O)c1CCN1CCC(C(=O)c2ccc(F)cc2)CC1`, the cell count in test [1] was 712. In addition, the inhibition in [1] was 2.4% (inactive); in test [3], -63.6% (inactive); in [5] it was 19% (inactive); in test [10], 0.607% (inactive) and -12.6% (inactive); in test [11], 19.4% (inactive); in test [12], 35.8% (inactive). In addition, the inhibition of aggregation in [2] is -22.1% (inactive). Also, the values for the nuclei count in test [2] and in [3] were 103% and 126%, respectively. The z-score is 2.25 in [4] (setting [13]), 1.22 in test [4] (setting [14]) and -0.61 in test [4] (setting [15]). The fluorescence slope in [6] was -0.464 (inactive). The NADPH fluorescence slope in [7] was 1.2e-06 (inactive). Also, the slope in test [8] was 0.00457 (inactive). Moreover, in [9], the molecule was classed as inactive.
Take `NS(=O)(=O)c1cc2c(cc1C(F)(F)F)NC(Cc1ccccc1)NS2(=O)=O` (stereo not given): the cell count in test [1] turned out to be 519. The inhibition was -2.8% (inactive) in test [1]; -18.5% (inactive) in test [3]; -0.493% (inactive) in test [5]; -16.5% (inactive) in test [10]; 9.6% (inactive) in test [11]; 2% (inactive) in test [12]. In addition, in test [2], the inhibition of aggregation is 18.4% (inactive). The nuclei count in [2] came out at 75.3%; in test [3], 105%. The results for the z-score in [4] (setting [13]), in [4] (setting [14]) and in test [4] (setting [15]) were -0.539, -0.574 and 0.0203, respectively. Also, the fluorescence slope in [6] was -0.528 (inactive). In test [7], the NADPH fluorescence slope is 7.9e-07 (inactive). Besides, the slope in test [8] was 0.00523 (inactive). Also, the molecule was called inactive in test [9].
As for `CN1C2C=C3C(C#N)=C(N)C(C#N)(C#N)[C@@H](c4ccc(Cl)cc4)[C@@H]3C1CC2` (stereo not given in full), the cell count in test [1] stood at 492. Also, the inhibition in test [1] was -3.5% (inactive); in [3], -63.9% (inactive); in [5], -2.47% (inactive); in test [10], 11.6% (inactive); in test [11], 13.8% (inactive); in test [12] it was 29.9% (inactive). The inhibition of aggregation in test [2] was 11.7% (inactive). The nuclei count was determined as 110% in test [2] and 120% in [3]. Further, the z-score is 1.1 in test [4] (setting [13]), -0.782 in test [4] (setting [14]) and 0.349 in test [4] (setting [15]). For the same molecule, the fluorescence slope in test [6] is -0.517 (inactive). In addition, the NADPH fluorescence slope in test [7] was -1.7e-05 (inactive). The slope in [8] is 0.00502 (inactive). Moreover, in test [9], the molecule was called inactive.
In the case of `COc1ccccc1NC(=O)C1=C(C)NC(SCC(=O)c2ccc(C)cc2)=C(C#N)C1c1ccco1` (stereo not given), the cell count in test [1] came out at 529. The inhibition in test [1] is -0.5% (inactive); in test [3], 6.5% (inactive); in [5] it was -2.07% (inactive); in test [10], 36.3% (inactive); in test [11], -17.3% (inactive); in [12], -56.3% (inactive). Further, the inhibition of aggregation in test [2] was 9.6% (inactive). Besides, the nuclei count is 99.4% in test [2] and 114% in test [3]. The z-score was 0.647 in [4] (setting [13]), -0.415 in test [4] (setting [14]) and 1.41 in test [4] (setting [15]). Also, the fluorescence slope in test [6] was -0.481 (inactive). In addition, the NADPH fluorescence slope in test [7] was -7.1e-05 (inactive). Further, the slope in test [8] was 0.00753 (inactive). Further, in [9], the molecule was called inactive.
Turning to `CC(=O)Nc1nnc(S(N)(=O)=O)s1`, the cell count in test [1] turned out to be 660. The inhibition is -4.8% (inactive) in test [1]; -29.7% (inactive) in test [3]; 13.3% (inactive) in test [5]; 0.808% (inactive) and -5.65% (inactive) in [10]; -14.2% (inactive) in [11]; 1.99% (inactive) in test [12]. For the same molecule, the inhibition of aggregation in test [2] is -0.3% (inactive). For the same molecule, the nuclei count in [2] is 93.8%; in [3], 122%. The z-score is -0.588 in test [4] (setting [13]), -1.08 in [4] (setting [14]) and 0.272 in test [4] (setting [15]). Moreover, in [6], the fluorescence slope is -0.462 (inactive). For the same molecule, the NADPH fluorescence slope in test [7] is -6.7e-05 (inactive). In test [8], the slope was 0.0054 (inactive). Also, the outcome in test [9] was “active; no signal in intestine only”.
As to `CCOC(=O)c1[nH]c2ccc(Br)cc2c1NC(=O)CCN1CCC(C(=O)OCC)CC1`, the cell count in test [1] came out at 566. Moreover, the inhibition in test [1] is -16.7% (inactive); in [3], -91.6% (inactive); in test [5], -0.674% (inactive); in test [10], 15.3% (inactive); in test [11], 7.83% (inactive); in test [12], -1.42% (inactive). Besides, in [2], the inhibition of aggregation was 2.2% (inactive). Moreover, the nuclei count came to 96.4% in test [2] and 130% in test [3]. Also, the figures for the z-score in [4] (setting [13]), in test [4] (setting [14]) and in [4] (setting [15]) were 1.13, -1.08 and 0.103, respectively. Moreover, the fluorescence slope in test [6] is -0.523 (inactive). In addition, the NADPH fluorescence slope in test [7] was -2.9e-05 (inactive). In addition, the slope in [8] was 0.00522 (inactive). Also, the molecule was called inactive in [9].
`C[C@]12CCC(=O)C=C1CC[C@@H]1[C@@H]2[C@@H](O)C[C@@]2(C)[C@H]1CC[C@]2(O)C(=O)CO`: in test [1], the cell count worked out at 526. In addition, the inhibition in test [1] was 1.3% (inactive); in [3], -35.4% (inactive); in test [5] it was 5.42% (inactive); in [10], 2.91% (inactive) and -18.2% (inactive); in test [11] it was 4.18% (inactive); in test [12] it was 38.7% (inactive). In [2], the inhibition of aggregation is -3.8% (inactive). Further, the nuclei count in test [2] came to 63.5%; in test [3] it was 94.1%. In addition, the z-score in test [4] (setting [13]) is -3.38; in test [4] (setting [14]), -0.793; in test [4] (setting [15]), -0.0815. The fluorescence slope in [6] is -0.459 (inactive). For the same molecule, the NADPH fluorescence slope in test [7] was -3.2e-05 (inactive). Moreover, the slope in test [8] was 0.00455 (inactive). In addition, in test [9], the result was inactive.
On to `N=c1c(C(=O)NCc2ccccc2)cc2c(=O)n3ccccc3nc2n1Cc1ccco1`, for which the cell count in test [1] was 365. Further, the inhibition in test [1] was -3.1% (inactive); in test [3], -250% (inactive); in test [5], 9.39% (inactive); in test [10], -4.74% (inactive); in test [11], -0.117% (inactive); in [12] it was 19.6% (inactive). The inhibition of aggregation in test [2] was -10% (inactive). The figures for the nuclei count in test [2] and in test [3] were 91.6% and 133%, respectively. Further, the z-score in test [4] (setting [13]) was 0.674; in test [4] (setting [14]), 0.212; in [4] (setting [15]) it was -1.53. Also, the fluorescence slope in [6] is -0.375 (inactive). For the same molecule, in test [7], the NADPH fluorescence slope was -4.7e-05 (inactive). Further, the slope in test [8] is 0.00267 (inactive). For the same molecule, the outcome in [9] was inactive.
Regarding `CC1(C)Cc2c(c(N3CCOCC3)nc3sc(C#N)c(N)c23)CS1`, the cell count in test [1] amounted to 626. For the same molecule, the inhibition in test [1] is -0.4% (inactive); in test [3] it was -68.9% (inactive); in test [5] it was 5.42% (inactive); in [10], 21.2% (inactive); in test [11] it was -2.57% (inactive); in [12] it was 16.1% (inactive). Besides, the inhibition of aggregation in test [2] is -6.4% (inactive). The nuclei count was found to be 114% in test [2] and 120% in test [3]. In addition, the z-score in [4] (setting [13]) is -0.238; in test [4] (setting [14]), -0.405; in [4] (setting [15]) it was 0.382. In test [6], the fluorescence slope is -0.0293 (active). In test [7], the NADPH fluorescence slope was -1.7e-06 (inactive). The slope in test [8] is 0.00535 (inactive). Moreover, the molecule was classed as inactive in test [9].
Regarding `CC(=O)[C@H]1CC[C@H]2[C@@H]3CCC4=CC(=O)CC[C@]4(C)[C@H]3[C@H](O)C[C@]12C`, in test [1], the cell count is 603. Further, the inhibition in test [1] was -11.5% (inactive); in test [3], -156% (inactive); in test [5] it was 7.39% (inactive); in test [10] it was -5.96% (inactive); in test [11] it was -13.1% (inactive); in test [12], -16.3% (inactive). The inhibition of aggregation in test [2] is 8.3% (inactive). Also, the nuclei count in [2] amounted to 112%; in [3], 135%. For the same molecule, the results for the z-score in [4] (setting [13]), in test [4] (setting [14]) and in [4] (setting [15]) were 1.17, 0.758 and -0.978, respectively. The fluorescence slope in [6] was -0.485 (inactive). In addition, the NADPH fluorescence slope in [7] is 4.5e-06 (inactive). Moreover, the slope in test [8] was 0.00386 (inactive). The result in [9] was inactive.
